The panel holds about 83,000 compounds, 20% with a hit somewhere; the sample as a whole holds those more often.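 Cells were grown in 96-well plates and exposed to the test compound at a single concentration for 48 hours; results are reported as percent growth, with values below 10 considered active.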 A number with no mark means an inactive call. Calls of active or inactive are those of the source.
Test system: CCRF-CEM leukemia
Experiment: NCI-60 one-dose screen, 48 h (100 = growth as untreated, 0 = no growth, -100 = all killed)
Details: 10 µM
Experimental: Growth inhibition of the CCRF-CEM human tumor cell line is measured as a screen for anti-cancer activity. Cells are grown in 96 well plates and exposed to the test compound for 48 hours. Compounds are tested at a single concentration, which is 10^-5 M for most compounds. The reported endpoint is percent growth (GI% or GIPRCNT), where numbers from 0 - 100% represent growth inhibition, and numbers from -100% - 0 represent cell death. For example, a value of 40 represents 60% growth inhibition. A value of 0 means no net growth occurred over the course of the experiment. A value of -40 indicates 40% of cells at the beginning of the experiment died by the end of the experiment. A value of -100 means all cells are dead at the end of the experiment.
NCI-60 Human Tumor Cell Lines Screen was performed using the standard one-dose NCI protocol, which is described in more detail at https://dtp.cancer.gov/discovery_development/nci-60/default.htm.
Compounds with GIPRCNT values below 10 were considered active. Activity score was based on GIPRCNT using the following formula: […]
Score is 0 for GIPRCNT values of 100 or above, 50 for GIPRCNT values of 0, and 100 for GIPRCNT values of -100.

Row | Structure (SMILES) | growth
1 | CN(C)c1ncnc2c1nnn2C1OC(CO)C(O)C1O (stereo not given) | 8.83% (active)
2 | CCN(CC)CCNc1ccc(C)c2sc3cc(Cl)ccc3c(=O)c12 | 11.6%
3 | CCOC(=O)c1cc(C(=O)c2cc(OC)c(OC)c(OC)c2)n2c1ccc1c3cccnc3ccc12 | 62.7%
4 | COc1ccc(-c2nn(-c3cccc(Cl)c3)cc2-c2cc(-c3ccccc3)nc(N)n2)cc1 | 41.1%
5 | O=C(N/N=C/c1ccc(Cl)cc1)c1ccc(Cc2n[nH]c(=O)c3cccnc23)cc1 | 107%
6 | CN(C)c1ccc(/C=N/NC(=O)c2cccc3ccccc23)c(Cl)c1 | 10.1%
7 | CCC(=O)OC1CCC2C3CCC(=O)OC3C(C)(CCC(=O)O)CC12C (stereo not given) | -14.8% (active)
8 | O[C@@H]1CO[C@H]2[C@@H]1OC[C@@H]2O | 101%
9 | O=C(CC(CC(=O)c1ccccc1)c1ccccc1O)c1ccccc1 | 98.6%
10 | CC1OC2CC(=O)OC2C2=C1C(=O)c1c(O)c3c(c(O)c1C2=O)C1CC(O)C3(O)C(C)O1 (stereo not given) | 12%
11 | COc1cc2cc(Oc3ccc(NC(=O)Nc4cccc(C(F)(F)F)c4)cc3)c(C)nc2cc1OC | 6.41% (active)
12 | CCOC(=O)c1cc(C(=O)c2cc(OC)cc(OC)c2)n2ncc3ccccc3c12 | 23.5%
13 | COc1ccc2c(c1)C(CC(=O)NN)CCC2 (stereo not given) | 100%
14 | CC1=NN(C(=O)c2nn(-c3ccc(Cl)cc3)cc2O)C(=O)C1 | 13.5%
15 | Cc1ccc(-n2nnnc2N)c(C)c1 | 112%
16 | CCCCC/C=C/C/C=C/CCCCCCCC1=NC(C)(C)CN1C(C)C | 8.7% (active)
17 | Cc1cn(-c2cccc(NC(=O)c3ccc(C)c(Nc4nccc(-c5cccnc5)n4)c3)c2)cn1 | 25%
18 | O=C(Nc1nc(-c2ccccc2)nc2c1sc(=S)n2-c1ccccc1)C(F)(F)F | 80.8%
19 | C/C(=C/CCC(C)[C@@H]1CC[C@]2(C)C3=C(CC[C@@]12C)[C@@]1(C)CCC(=O)C(C)(C)[C@@H]1CC3)C(=O)O (stereo not given in full) | -21% (active)
20 | COc1ccc(Nc2cnc3cc(NS(=O)(=O)c4ccc(C)cc4)ccc3n2)cc1 | 90%

Row | Structure (SMILES) | growth
21 | Clc1ccc2c(c1)C(N1CCNCC1)=Nc1ccccc1O2 | 58.5%
22 | CC(=O)OC/C=C(/C)C[P+](c1ccccc1)(c1ccccc1)c1ccccc1 | 52.7%
23 | CCN(CC)CCN1c2nc3ccccc3cc2Sc2cc3ccccc3nc21 | -27.3% (active)
24 | Cc1cccc(N=Cc2ccccc2O)c1C | 101%
25 | NC(CSC(c1ccccc1)(c1ccccc1)c1cccc2ccccc12)C(=O)O (stereo not given) | 86.2%
26 | COc1ccc(/C=C2\CCCC3=C2N=C2SC(C)=CN2C3c2ccc(OC)cc2)cc1 (stereo not given) | 104%
27 | CC1C(=NC(=O)c2cnccn2)C(C)C(c2ccc(Cl)cc2)NC1c1ccncc1 (stereo not given) | 79.5%
28 | CN1CCN(CC(=O)Nc2cccc(-n3cc(-c4ccncc4)c(-c4ccc(Cl)c(O)c4)n3)c2)CC1 | 23.9%
29 | O=C1c2ccccc2C(=O)N1CCCCNc1ccccc1 | 21.3%
30 | N#CCc1csc(Cc2ccccc2)n1 | 94.2%
31 | C#CC(C)(O)[C@@H]1C[C@H](CC(=O)O)C1(C)C (stereo not given in full) | 137%
32 | Cc1ccc(C(=O)/C=C/c2ccccc2)s1 | 99.8%
33 | COc1cc2cc(Oc3ccc(NC(=O)Nc4ccc(C(F)(F)F)cc4)cc3)c(C)nc2cc1OC | 68.5%
34 | COC(=O)CC[C@@H](C)[C@H]1CC[C@H]2[C@@H]3CC[C@@H]4C[C@H](O)CC[C@]4(C)[C@H]3C[C@H](O)[C@]12C | 86.3%
35 | CCN(CC)c1ccc(/C=C2\SC(=O)C(Nc3nnc(-c4cccnc4SCc4ccccc4)o3)C2=O)cc1 (stereo not given) | 50.6%
36 | CCC(c1ccc(OC)cc1)C(CC)c1ccc(O)c(CN2CCN(C)CC2)c1 (stereo not given) | 56.9%
37 | O=C1c2ccccc2C(=O)c2c1ccc(C(Br)Br)c2Cl | -6.37% (active)
38 | CCCCC(CC)CN=C(N)NC(N)=NCCCCCCN=C(N)NC(N)=NCC(CC)CCCC (stereo not given) | -54% (active)
39 | Oc1cccc(-c2nc3sccn3c2-c2ccncn2)c1 | 94.1%
40 | CCc1c2c(nc3ccc(OC(=O)N4CCC(N5CCCCC5)CC4)cc13)-c1cc3c(c(=O)n1C2)COC(=O)[C@]3(O)CC | 5.44% (active)

Reference: PubChem BioAssay (NCI)
